# Laboratory results taken from PubChem BioAssay AID1508600 (Functional Genomics Laboratory (NCATS/FGL), 2020).
# Out of some 53,000 sequences screened, about 3,700 (7%) were called active.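 How the source made its calls: active means gene knockdowns whose robust z-score for IL-1 alpha signal is at least 2 or at most -2, so actives lie on both sides; inactive means the rest.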 The full list was thinned out, with actives kept by preference.
# Test: Components of the Cytosolic LPS Sensing Pathway: Gene Identification via Genome-wide siRNA Screen;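 further: robust z of the log signal after scaling to non-targeting control siRNA wells of the plate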
# Settings: RAW264.7 macrophages, IL-1a HTRF, actives lie on both sides, screened at 100 nM (by protocol), cells primed 5 h with Pam3CSK4 first
# Procedure, shortened: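 Using IL-1a HTRF as read-out, the screen measured release from RAW264.7 cells after 48h siRNA knockdown (100 nM), 5 h Pam3CSK4 priming and 24 h cytosolic LipidA. Values were expressed relative to negative-control wells as robust z-scores.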
row,Sequence,z-score
1,GGUGGACUCUGUUUAAAAATT against Mtnr1a,0.971 (inactive)
2,GGAGCCUCAGGUCCAAAUGTT against Fancd2os,1.89 (inactive)
3,GCAAAUCAGUCUAUCGCUGTT against Mcpt8,0.39 (inactive)
4,GCAAGAAUCAUCCGGUUACTT against Ttc39b,1.36 (inactive)
5,GGCAUAGCCACUAAAAAAATT against Muc2,-0.832 (inactive)
6,GGAGACUUUCCAUUUGAAGTT against Fnbp1l,-0.188 (inactive)
7,GAAUGUCUGAGCAAGGAGGTT against Arpp21,0.227 (inactive)
8,GGAAUUUCAGGAGAUACUGTT against C1qtnf12,-1.04 (inactive)
9,GGAAAGCACUUUUAUUCCUTT against Sgip1,-0.901 (inactive)
10,GGUGACAGAGAUUUUCGAATT against Tbc1d22a,0.931 (inactive)
11,GAAGACCAAGCUUUGUACUTT against Olfr339,2.28 (active)
12,GGAACACAAAGGUAAGAAATT against Raf1,0.0798 (inactive)
13,GGUUGGCUUCAAAAAUAUGTT against Psmb1,-1.04 (inactive)
14,GCGGAUUUACACCUUAUCUTT against Bpi,-1.15 (inactive)
15,GGAACUGCUAAUCAACCAUTT against Zmynd10,-2.14 (active)
16,GGAAAAACUCCCUCGGUACTT against Rps11,0.683 (inactive)
17,GGUCAGAGGUCGACCUAUUTT against Oas1h,-2.18 (active)
18,CCAUAUGGCUUAUCUUAUUTT against Adam5,0.138 (inactive)
19,GCAACCUCUCCUCUCUAGATT against Olfr15,-1.11 (inactive)
20,CGAGUGUGAGCUACAGCGUTT against Agrn,2.74 (active)
21,GGCUCAGAUACUCUUAUAATT against Aknad1,-3.24 (active)
22,GGUGCAAUCAGGUAUUUCATT against Olfr917,-2.26 (active)

row,Sequence,z-score
1,GGAGCUAUGUUCAGUUCUUTT against Qsox1,0.438 (inactive)
2,GGACUAGUCCUAAGAAGAGTT against Rbmxl2,-1.27 (inactive)
3,GCAAGCUACAUGCAUACAUTT against Zfp945,3.59 (active)
4,GCUAAUCACCAAAGCUGAGTT against Larp7,0.546 (inactive)
5,GCACUAUGGUAUUGAAAUUTT against Armc5,0.635 (inactive)
6,GCUGGACCCACACAAAAAGTT against Rhbdl3,-0.0513 (inactive)
7,GGAUGAAAUUGGAAAGGGCTT against Camkk2,-0.0472 (inactive)
8,GCUAUCUCUGCUAAUAAAGTT against Col6a1,-0.203 (inactive)
9,GCAACCAUCGUAGCAGAUCTT against Aaas,1.54 (inactive)
10,GGAUUCUGAACCUUACAGATT against Hoxd9,1.61 (inactive)
11,GGGUGAGAUGAAAUGCAUCTT against Efemp2,0.264 (inactive)
12,GGUCUUGGAGGAUCCCAAUTT against Tex13a,-1.55 (inactive)
13,CCAUUGAGAUCAGCGACAUTT against Abtb2,-0.748 (inactive)
14,GGAAAGACCUAAGCAAUUATT against Klhl28,-0.287 (inactive)
15,GUCCUUCUCAUCAUGGGACTT against Sec61g,-0.248 (inactive)
16,GGUUUCAAGAAAGAUAUGATT against Cntnap5b,-0.891 (inactive)
17,GGAGUUCACGGAUCUUGAGTT against Ppp1r37,0.226 (inactive)
18,GGCCGAAGAAUUCAUCUUUTT against Pomgnt2,-0.339 (inactive)
19,GGACAAGCUCCAAAACAACTT against Srsf4,-0.292 (inactive)
20,GCCUCUCUCUAUCUAUGCATT against Tob2,-2.2 (active)
21,GGACCAAAAGGAAAAUCCATT against Kcnj6,-1.05 (inactive)
22,GGAGUUUUGUGAACUAUGATT against Slc36a3,-2.73 (active)

row,Sequence,z-score
1,GGAGUGUUUUACCUCUUUCTT against Nudt13,0.911 (inactive)
2,CCGUGGACUAUAACAACUCTT against Mgat5b,1.61 (inactive)
3,CCGCCUCUUACCGAAGUUCTT against Mettl4,3.04 (active)
4,GGACUAUUUGCUGAUGGACTT against Trpc6,2.74 (active)
5,GCUGGAACUUAGUGUUCAGTT against Kat6b,1.45 (inactive)
6,GGUGAAAGGAGCAAAUGAUTT against Fyco1,-0.332 (inactive)
7,GCUUUAUUGACACGACCCGTT against Rbm19,0.184 (inactive)
8,CGUCACUGAUGUGGCUUUUTT against Plpp6,0.755 (inactive)
9,GGAUGUUCCAUUUCUAAGCTT against Zfp30,-3.76 (active)
10,GGCAGUUUCUGUGCUAUACTT against Olfr984,-2.49 (active)
11,CCAAGAUGCACAGUGAUAATT against Pknox2,-0.925 (inactive)
12,GGAUUCAUAAAAGAAGCAATT against Zfp90,0.8 (inactive)
13,GCACCUUGUCAACCAUUACTT against Kctd7,0.842 (inactive)
14,GGAAAUGUUUACCUGCCAUTT against Zfp512,2.32 (active)
15,CCAGUAGCACGUGUUAUUUTT against Rbmy,0.0944 (inactive)
16,GCUACUGCAUUCUCUAUCATT against Actl9,1.94 (inactive)
17,GGCUUUUCGUUGUAAAUCATT against 9930111J21Rik2,0.735 (inactive)
18,CAUCCCAGAGUGUUGUCUUTT against Olfr1325,1.97 (inactive)
19,GGGCCUAUGCUUACAAACGTT against Pkp3,2.37 (active)
20,GGCCAUUGCCUCUUCUACUTT against Plekha4,-0.225 (inactive)
21,GGUCUUUGAGGAAAGAGGUTT against Hemk1,-1.59 (inactive)
22,GGUCCUCCAGUUAAUGUCATT against Glra3,-0.916 (inactive)

row,Sequence,z-score
1,GGAGCAACAGCCAAAUACCTT against Hmgb4,2.39 (active)
2,ACUGUCAUGCACCCUAAAGTT against Olfr132,0.369 (inactive)
3,GGUGUAUGUCACCCUGACCTT against Sag,-0.617 (inactive)
4,CGCAAGAGUUCCUUUUUUUTT against Sla,0.671 (inactive)
5,GGACCAUGAGACGAUGGGATT against Dysf,0.167 (inactive)
6,GGAUUCAGCAAAUGCUUCCTT against Rcor3,2.31 (active)
7,GGUUAUCAAAGCUAAGAAUTT against Ifi209,-0.0859 (inactive)
8,CCAAGUCGGACUUACGGUUTT against Cnpy3,-1.65 (inactive)
9,GGUUUAGGUUUCAUAAUCCTT against Ostc,-0.338 (inactive)
10,CGUGUAAACGCAAUUAAAATT against Zfp870,0.272 (inactive)
11,CGCCCAAAUUGACUAUUUGTT against Fam214b,0.351 (inactive)
12,GGGUGACCUAAAGAAUUAATT against Ybx3,0.849 (inactive)
13,GGAUGUGGGUGGAUAUCAUTT against Sit1,0.145 (inactive)
14,AACAGAUCUUCUCUGGUCCTT against Klra15,-2.47 (active)
15,GGAGUCCUUUAAGAUUAUATT against Pex13,1.3 (inactive)
16,GCGAAGAGAUGCUAACUAUTT against Dhx8,-2.86 (active)
17,GCUGUAUGGGAAGGGUUACTT against Tsen2,0.829 (inactive)
18,GCAUAGUCUUGUUAACCAGTT against Poldip3,-0.689 (inactive)
19,GGCUCAGAAGAAAAUGGAUTT against Kcnk4,0.166 (inactive)
20,GCUGAUGGAGAGUUAUUUGTT against Rcbtb1,0.675 (inactive)
21,GGUGAAGACCAUCUUGACCTT against Clcnkb,-1.74 (inactive)
22,GGUCCAUUGGGAGUUUGAGTT against Slc2a6,3.14 (active)

row,Sequence,z-score
1,GGUCGUCUGAUUUUUGAUATT against Atp1a1,0.391 (inactive)
2,GGAAAGUGUUGUCAAAAGATT against Olfr125,-0.386 (inactive)
3,CCAGACACAUAGGACAAAATT against Slco3a1,-0.00454 (inactive)
4,CGGGAAUAAGAUCUUUCUGTT against Zbtb22,1.43 (inactive)
5,GCUUCAUCUUACCUACUCATT against Synb,-0.825 (inactive)
6,GGUCCACCUCAACAAGCUATT against Zfp536,2.57 (active)
7,GCCAACCUUCAAGGAAUAUTT against Cyp2b10,1.4 (inactive)
8,GCGACUACAAGGAUACCCUTT against Krt71,0.169 (inactive)
9,GGAACUUUAUGUGGAAAGATT against Vmn1r235,-0.449 (inactive)
10,GCAGUCGCUUUGUUUUAUATT against Olfr1204,-0.225 (inactive)
11,GCAUGAUCAAAUUGUAUCUTT against Nde1,-2.21 (active)
12,GCUUUUAACAUCGAGUAAUTT against Top2b,-0.627 (inactive)
13,GGUUAAGUCCCUAGGACAUTT against Blzf1,0.998 (inactive)
14,GGCACCUUAAUGCUGACUUTT against Sdc4,-0.694 (inactive)
15,GGGAACAGGAGAAAACGGATT against Bnipl,1.2 (inactive)
16,GGACAGAGAACAAAUGACCTT against 4931417E11Rik,-1.91 (inactive)
17,GGUGAUUUAUUCAGUUCAATT against Lmbrd2,-1.13 (inactive)
18,GCCGAUUCAAUACUGUGACTT against Rnf149,-0.649 (inactive)
19,CCAUACAUCCGAGAGUUUGTT against Snrnp70,2.37 (active)
20,GGAAAACAAACCACAGCCATT against Tpbpa,-2.66 (active)
